Screen size: about 5,500 compounds; about 2,000 (36%) were called active. Roughly 18% stayed inconclusive and do not appear here. Rule as the data show it: active = normalized growth mostly below about 0.91 (no sharp cut-off); inconclusive = no clear call, values can overlap the other calls; inactive = mostly above about 0.92. Some of the results follow.
Assay: chemical genetic growth profiling, strain panel (AID 1159580);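 also: tested at 20 µM; growth read once vehicle control cultures reached saturation at 30 °C; 1 = growth at the plate median or of vehicle wells; lower values mean less growth of the strain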
Settings: S. cerevisiae deletion strains, growth OD
[1] = locus YAL021C, strain ccr4, hits give low values
[2] = locus YAL026C, strain drs2, hits give low values
[3] = locus YAL030W, strain snc1, hits give low values
[4] = locus YBL061C, strain skt5, hits give low values
[5] = locus YBR009C, strain hhf1, hits give low values
[6] = locus YBR023C, strain chs3, hits give low values
[7] = locus YBR171W, strain sec66, hits give low values
[8] = locus YBR231C, strain swc5, hits give low values
[9] = locus YBR279W, strain paf1, hits give low values
[10] = locus YCL011C, strain gbp2, hits give low values
[11] = locus YCL016C, strain dcc1, hits give low values
[12] = locus YCL061C, strain MRC1, hits give low values
[13] = locus YCL069W, strain vba3, hits give low values
[14] = locus YCR088W, strain abp1, hits give low values
[15] = locus YDL005C, strain med2, hits give low values
[16] = locus YDL040C, strain nat1, hits give low values
[17] = locus YDR001C, strain nth1, hits give low values
[18] = locus YDR069C, strain doa4, hits give low values
[19] = locus YDR137W, strain rgp1, hits give low values
[20] = locus YDR159W, strain sac3, hits give low values
[21] = locus YDR297W, strain sur2, hits give low values
[22] = locus YDR334W, strain swr1, hits give low values
[23] = locus YDR335W, strain msn5, hits give low values
[24] = locus YDR392W, strain spt3, hits give low values
[25] = locus YEL003W, strain gim4, hits give low values
[26] = locus YEL037C, strain rad23, hits give low values
[27] = locus YEL061C, strain CIN8 (second series), hits give low values
[28] = locus YER015W, strain faa2, hits give low values
[29] = locus YER016W, strain bim1, hits give low values
[30] = locus YER111C, strain swi4, hits give low values
[31] = locus YER155C, strain BEM2 (second series), hits give low values
[32] = locus YFR010W, strain ubp6, hits give low values
[33] = locus YGL167C, strain pmr1, hits give low values
[34] = locus YGL173C, strain kem1, hits give low values
[35] = locus YGL227W, strain vid30, hits give low values
[36] = locus YGL240W, strain doc1, hits give low values
[37] = locus YGL253W, strain hxk2, hits give low values
[38] = locus YHR013C, strain ard1, hits give low values
[39] = locus YHR027C, strain rpn1, hits give low values
[40] = locus YHR030C, strain SLT2, hits give low values
[41] = locus YHR079C, strain IRE1, hits give low values
[42] = locus YHR142W, strain chs7, hits give low values
[43] = locus YJL092W, strain hpr5, hits give low values
[44] = locus YJL095W, strain BCK1 (second series), hits give low values
[45] = locus YJL095W, strain BCK1, hits give low values
[46] = locus YJL115W, strain asf1, hits give low values
[47] = locus YJL129C, strain trk1, hits give low values
[48] = locus YJL154C, strain vps35, hits give low values
[49] = locus YJL164C, strain tpk1, hits give low values
[50] = locus YJL166W, strain qcr8, hits give low values
[51] = locus YJR066W, strain TOR1, hits give low values
[52] = locus YKL160W, strain elf1, hits give low values
[53] = locus YKR026C, strain gcn3, hits give low values
[54] = locus YKR091W, strain srl3, hits give low values
[55] = locus YLL001W, strain dnm1, hits give low values
[56] = locus YLL026W, hits give low values
[57] = locus YLL041C, strain sdh2, hits give low values
[58] = locus YLR027C, strain aat2, hits give low values
[59] = locus YLR113W, strain HOG1, hits give low values
[60] = locus YLR221C, strain rsa3, hits give low values
[61] = locus YLR258W, strain gsy2, hits give low values
[62] = locus YLR262C, strain YPT6 (second series), hits give low values
[63] = locus YLR320W, strain mms22, hits give low values
[64] = locus YLR342W, strain FKS1, hits give low values
[65] = locus YLR357W, strain rsc2, hits give low values
[66] = locus YLR370C, strain arc18, hits give low values
[67] = locus YLR384C, strain iki3, hits give low values
[68] = locus YML120C, strain ndi1, hits give low values
[69] = locus YMR058W, strain fet3, hits give low values
[70] = locus YMR125W, strain sto1, hits give low values
[71] = locus YMR129W, hits give low values
[72] = locus YMR205C, strain PFK2, hits give low values
[73] = locus YMR231W, strain pep5, hits give low values
[74] = locus YNL071W, strain lat1, hits give low values
[75] = locus YNL183C, strain NPR1, hits give low values
[76] = locus YNL209W, strain ssb2, hits give low values
[77] = locus YNL248C, strain rpa49, hits give low values
[78] = locus YNL322C, strain KRE1 (second series), hits give low values
[79] = locus YNR049C, strain mso1, hits give low values
[80] = locus YOR001W, strain rrp6, hits give low values
[81] = locus YOR070C, strain gyp1, hits give low values
[82] = locus YOR080W, strain dia2, hits give low values
[83] = locus YOR083W, strain WHI5, hits give low values
[84] = locus YOR106W, strain vam3, hits give low values
[85] = locus YOR231W, strain MKK1, hits give low values
[86] = locus YOR265W, strain rbl2, hits give low values
[87] = locus YOR270C, strain vph1, hits give low values
[88] = locus YOR290C, strain snf2, hits give low values
[89] = locus YPL051W, strain arl3, hits give low values
[90] = locus YPL078C, strain atp4, hits give low values
[91] = locus YPL106C, strain sse1, hits give low values
[92] = locus YPL240C, strain hsp82, hits give low values
[93] = locus YPL256C, strain CLN2, hits give low values

Measured: normalized growth

COC1=CC(=O)C(C(=O)c2ccccc2)=CC1=O
inactive: [1] 1.01 | [2] 0.992 | [3] 0.993 | [4] 1.01 | [5] 0.977 | [6] 0.988 | [7] 0.978 | [8] 0.972 | [9] 0.991 | [10] 0.971 | [11] 0.977 | [12] 0.978 | [13] 0.996 | [14] 0.987 | [15] 0.966 | [16] 0.981 | [17] 0.964 | [18] 0.965 | [19] 0.938 | [20] 0.949 | locus YDR195W, strain ref2 0.964 | [21] 0.967 | [22] 0.96 | [23] 0.97 | [24] 0.98 | [25] 0.976 | [26] 0.986 | [27] 0.98 | [28] 0.98 | [29] 0.974 | [30] 0.973 | [31] 0.975 | [32] 0.993 | [33] 0.975 | [34] 1 | [35] 0.986 | [36] 0.955 | [37] 0.987 | [38] 0.967 | [39] 0.966 | [40] 1.02 | [41] 1.02 | [42] 0.996 | [43] 0.968 | [44] 0.971 | [45] 1.02 | [46] 0.956 | [47] 0.941 | [48] 0.974 | [49] 0.988 | [50] 1.01 | [51] 0.94 | [52] 0.991 | [53] 0.993 | [54] 0.97 | [55] 0.972 | [56] 1 | [57] 0.98 | [58] 0.976 | [59] 1.02 | [60] 0.988 | [61] 0.997 | [62] 0.975 | [63] 0.981 | [64] 0.983 | [65] 0.946 | [66] 0.959 | [67] 0.979 | [68] 1 | [69] 0.966 | [70] 0.987 | [71] 1 | [72] 1 | [73] 0.991 | [74] 0.985 | [75] 0.969 | [76] 0.977 | [77] 0.992 | [78] 0.965 | [79] 0.964 | [80] 0.975 | [81] 0.977 | [82] 1 | [83] 0.991 | [84] 0.992 | [85] 1.04 | [86] 0.986 | [87] 1.01 | [88] 0.965 | [89] 0.984 | [90] 0.975 | [91] 0.927 | [92] 0.977 | [93] 1.04

COC1=CC(=O)C(O)=C/C1=C\C=C\c1ccccc1
active: [1] 0.0637 | [2] 0.0627 | [3] 0.0587 | [4] 0.0684 | [5] 0.0623 | [6] 0.075 | [7] 0.0792 | [8] 0.0663 | [9] 0.068 | [10] 0.0594 | [11] 0.0807 | [12] 0.0651 | [13] 0.064 | [14] 0.0619 | [15] 0.0757 | [16] 0.244 | [17] 0.0607 | [18] 0.068 | [19] 0.292 | [20] 0.166 | locus YDR195W, strain ref2 0.115 | [21] 0.0591 | [22] 0.0652 | [23] 0.0631 | [24] 0.0929 | [25] 0.0583 | [26] 0.0597 | [27] 0.064 | [28] 0.0626 | [29] 0.0792 | [30] 0.076 | [31] 0.0935 | [32] 0.0686 | [33] 0.0977 | [34] 0.0694 | [35] 0.0665 | [36] 0.0868 | [37] 0.0562 | [38] 0.205 | [39] 0.064 | [40] 0.114 | [41] 0.111 | [42] 0.0751 | [43] 0.0609 | [44] 0.0603 | [45] 0.104 | [46] 0.0766 | [47] 0.0861 | [48] 0.0623 | [49] 0.0609 | [50] 0.0637 | locus YJL187C, strain SWE1, hits give low values 0.0601 | [51] -0.00301 | [52] 0.073 | [53] 0.0653 | [54] 0.0623 | [55] 0.0646 | [56] 0.0594 | [57] 0.0594 | [58] 0.0574 | [59] 0.173 | [60] 0.0618 | [61] 0.0601 | [62] 0.0834 | [63] 0.0845 | [64] 0.0656 | [65] 0.127 | [66] 0.0611 | [67] 0.0607 | [68] 0.0568 | [69] 0.0632 | [70] 0.0692 | [71] 0.0614 | [72] 0.088 | [73] 0.068 | [74] 0.0619 | [75] -0.000893 | [76] 0.0644 | [77] 0.0693 | [78] 0.068 | [79] 0.0603 | [80] 0.069 | [81] 0.0623 | [82] 0.0977 | [83] 0.0654 | [84] 0.0683 | [85] 0.109 | [86] 0.0614 | [87] 0.0968 | [88] 0.0813 | [89] 0.0697 | [90] 0.0641 | [91] 0.102 | [92] 0.0581 | [93] 0.131

From PubChem BioAssay AID1159580 (chemical genetic matrix, 2015)
